FEN1 inh – qHTS Assay for the Inhibitors of Human Flap endonuclease 1 (FEN1); 390,000 compounds, 0.35% hits; P39748; AID 588795, 2011; Potency, µM (top dose mostly 114 µM), for the others: top-dose activity change, negative = inhibition, hits mostly inhibitors; Recombinant FEN1 flap cleavage, fluorescence, 15 min; note: % is set by controls: 0 for no effect and ±100 for the full control effect; nearly all actives have a fitted effect of over 65% in size
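FEN1 at 10 nM, compound pretreatment for 15 min (room temperature), 50 nM final substrate to initiate; endpoint reads at 0 and 15 min; DMSO-only plates used as vehicle background.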
POLI inh – qHTS for Inhibitors of Polymerase Iota; Pol iota fluorescent replication assay, 10 min; Potency, µM (doses to about 115 µM), inactives show top-dose activity, negative = inhibition, most hits filed as inhibitors; AID 588590, 2011; DNA polymerase iota (Homo sapiens), Q9UNA4; 390,000 compounds, 1% hits
Target sequence (Q9UNA4 whole entry, looked up): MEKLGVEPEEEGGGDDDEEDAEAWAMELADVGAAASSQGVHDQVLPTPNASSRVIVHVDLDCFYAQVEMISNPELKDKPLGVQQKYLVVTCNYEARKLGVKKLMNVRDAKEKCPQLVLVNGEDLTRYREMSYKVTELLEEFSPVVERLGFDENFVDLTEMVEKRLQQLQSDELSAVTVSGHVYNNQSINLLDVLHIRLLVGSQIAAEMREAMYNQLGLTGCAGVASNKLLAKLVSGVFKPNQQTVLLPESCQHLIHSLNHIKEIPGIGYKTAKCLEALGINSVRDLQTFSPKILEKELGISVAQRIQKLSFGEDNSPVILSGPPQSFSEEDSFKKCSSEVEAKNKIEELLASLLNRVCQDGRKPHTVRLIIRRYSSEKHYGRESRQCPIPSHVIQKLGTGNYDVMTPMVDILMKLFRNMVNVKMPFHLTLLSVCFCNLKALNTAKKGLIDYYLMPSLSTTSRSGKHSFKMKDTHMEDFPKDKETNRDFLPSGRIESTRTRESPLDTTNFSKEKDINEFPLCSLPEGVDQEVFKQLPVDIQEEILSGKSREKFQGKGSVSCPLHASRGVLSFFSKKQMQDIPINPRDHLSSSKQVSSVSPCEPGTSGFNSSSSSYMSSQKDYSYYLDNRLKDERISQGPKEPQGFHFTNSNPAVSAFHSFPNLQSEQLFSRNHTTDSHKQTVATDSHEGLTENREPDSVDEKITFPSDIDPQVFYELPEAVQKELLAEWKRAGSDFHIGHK
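Pol iota at 10 nM preincubated 15 min with compounds at room temperature; reaction started with fluorescent substrate, 50 nM final. Fluorescence read kinetically at 0 and 10 min; buffer-only wells as negative control.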
Pol beta inh – qHTS Assay for Inhibitors of DNA Polymerase Beta; P06746; Pol beta primer extension/strand displacement, fluorescence kinetic; Potency, µM (top dose mostly 114 µM), inactives show at the top dose activity change, negative = inhibition, actives largely listed as inhibitors; 340,000 compounds, 1.3% hits; note: % is set by controls: 0 for no effect and ±100 for the full control effect
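Curves were derived by four-parameter Hill fits of normalized qHTS data. The kinetic fluorescent primer-extension read was taken at 0 and 10 min after 50 nM substrate, following a 15 min room-temperature preincubation of 10 nM enzyme with compounds.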
POLH inh – qHTS for Inhibitors of Polymerase Eta | DNA polymerase eta (Homo sapiens), Q9Y253 | recombinant Pol eta, fluorescent DNA replication assay | Potency, µM (titrated, usually from 114 µM), without a hit: at the highest dose activity change, negative = inhibition, hits mostly inhibitors | 390,000 compounds, 1.2% hits; note: % is set by controls: 0 for no effect and ±100 for the full control effect
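Fluorescent replication assay: 50 nM final substrate added after a 15 min room-temperature compound preincubation with 10 nM enzyme. Signal taken at 0 min and again at 10 min.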
TDP1 block – qHTS Assay for Inhibitors of Tyrosyl-DNA Phosphodiesterase (TDP1); AID 485290, 2010; Potency, µM (titrated, usually from 130 µM), without a hit: top-dose activity change, negative = inhibition, most hits filed as inhibitors; 350,000 compounds, 0.28% hits; recombinant TDP1, AlphaScreen DNA substrate cleavage; note: % is set by controls: 0 for no effect and ±100 for the full control effect; nearly all actives have a fitted effect of over 40% in size
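Steps: enzyme plus compound, 15 min RT; add biotin/phosphotyrosine-FITC oligonucleotide (15 nM final), react 5 min; add donor/acceptor beads (10 ug/ml final), 10 min; read AlphaScreen. Tdp1 at 1 nM final.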
POLK inh – qHTS for Inhibitors of Polymerase Kappa; AID 588579, 2011; purified Pol kappa, fluorescent DNA synthesis assay, 10 min; 400,000 compounds, 0.53% hits; Potency, µM (highest dose often 107 µM), for the others: at the top dose activity, negative = inhibition, actives largely listed as inhibitors; note: % is set by controls: 0 for no effect and ±100 for the full control effect
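Readout: fluorescence, taken kinetically at 0 and 10 min. Conditions: 10 nM Pol kappa, 15 min RT compound preincubation, 50 nM substrate final. Controls: enzyme-free buffer wells.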
The depositor's hits bear a star; u = inconclusive; x = no result given; ! = not confirmed by another sample; [ ] = another dose, or the depositor's remark. Compounds with a hit are over-represented: about 2.4% of the library has one in this group of screens. Calls come from the whole dose curve; as a rule, active = well fitted curve in the direction sought with a large enough effect; inconclusive = small, poorly fitted or top-dose-only effect, or another doubt; inactive = no such curve, though single readings can be large; an effect the other way counts as inactive or inconclusive. Potency is the fitted concentration of half-maximal effect.

SMILES | FEN1 inh | POLI inh | Pol beta inh | POLH inh | TDP1 block | POLK inh
Oc1ccc(-c2csc(Nc3ccccn3)n2)cc1O | -24% | u | 7.9µM* | 18µM* | 2% | u
Cc1cc(C)nc(N/N=C/c2ccccc2OCC(=O)O)n1 | -6% | 10% | -7% | 28µM* | x | -10%
COc1cc2nc(N(C)C)nc(NC3CCN(C)CC3)c2cc1OC | 28µM* | 25µM* | x | x | x | u
CC(=O)Nc1ccc(NC(=O)CSc2cn(CC(=O)N3CCOCC3)c3ccccc23)cc1 | 4% | 0% | 100µM* | -5% | -14% | 1%
FC(F)(F)c1cc(CO[C@H]2CCCN[C@H]2c2ccccc2)cc(C(F)(F)F)c1 | x | u | -15%[57.1 µM] | -8%[57.1 µM] | -12%[56.1 µM] | -12%[19.4 µM]
CC(C)=CC(=O)OCC(=O)Nc1ncc(Cl)c(C)c1Cl | -1% | u | 40µM* | 79µM* | -4% | u
COc1ccc2nc3sc(C(=O)NCCN4CCc5ccccc5C4)cc3cc2c1 | 6% | -12% | 20µM* | u | -1% | -26%
O=C(N/N=C/c1ccc2ccccc2c1)c1ccc(COc2ccc3c(c2)CCC3)o1 | u | 2% | 35µM* | 10µM* | x | -3%
Nc1ccc(N(CCO)CCO)cc1 | -23% | 2.8µM* | 18µM* | -20% | x | -41%
Nc1nc(Nc2ccc(Cl)cc2)nc2ccccc12 | -11% | -4% | 1% | -20% | 0% | -20%
O=c1cc(N2CCCCC2)[nH]c(=O)n1C1CCCCC1 | -16% | -14% | 3% | -10% | x | -9%
COc1ccc(NC(=O)Cn2nnc(C(=O)NCCc3ccccc3)c2N)c(OC)c1 | u | u | -25% | 35µM* | -20% | -8%
COC(=O)C1=C2N(Cc3ccccc3)C(C)=C(C(=O)OC)C(c3ccccc3)N2C(=O)[C@](O)(C(=O)OC)C1 (stereo not given in full) | x | x | x | x | 5%[21 µM] | x
C=CCn1c(SCc2nc3sc(C(=O)O)c(C)c3c(=O)[nH]2)nnc1-c1ccc(F)cc1 | -9% | -11% | 8% | u | x | -17%
CCNc1nc(N2CCCN(C)CC2)nc2cc(OC)c(OC)cc12 | u | 0% | x | x | x | -1%
CCCn1c(=O)c2ccccc2n2c(SCC(=O)c3ccccc3)nnc12 | 1% | -5% | -25% | -1% | 7% | -13%
COC(=O)c1c(NC(=O)c2ccccc2)sc(C(N)=O)c1C | 1% | 89µM* | 14% | -16% | 2% | -6%
COc1cc(C=O)cc(OC)c1[N+](=O)[O-] | 11% | 11% | x | x | x | -4%
COc1ccccc1CNS(=O)(=O)c1ccc2[nH]cc(C(=O)O)c(=O)c2c1 | 14% | u | 28µM* | 3.2µM* | -7% | 79µM*
Cc1cc(=O)[nH]c2c(N=Nc3ccc(O)cc3)c(N)nn12 | -32% | u | 2% | -18% | 9% | 89µM*
CC[N+]1(CC(=O)c2ccc(OC)cc2)CCCCC1 | -3% | 34% | x | x | x | 1%
COC(=O)C/C=C\[C@@H](C)[C@@H](/C=N\O[C@@H](C)c1cc(-c2c(C)cc(C)cc2C)no1)NS(=O)(=O)c1ccc(C)cc1 | x | x | x | x | 4%[21 µM] | x
N#C/C(=C\c1ccc(-c2ccccc2C(=O)O)o1)c1nc2ccccc2[nH]1 | u | 36% | -21% | u | -1%[12.3 µM] | -23%
COc1c2ccc(OCC/C(C)=C/C(=O)C=C(C)C)cc2nc2occc12 | 10% | u | x | 45µM* | 1% | -22%
Cn1c2cc(C#N)sc2c2cnn(Cc3ccccc3F)c(=O)c21 | x | x | x | x | 0% | x
SMILES | FEN1 inh | POLI inh | Pol beta inh | POLH inh | TDP1 block | POLK inh
O=C(NC1CCS(=O)(=O)C1)c1ccc(Br)s1 (stereo not given) | 1% | 82% | x | -1% | 100µM* | -13%
CC(C)CS(=O)(=O)C1=NSC2=NC(=O)/C(=C\c3ccc(OC(=O)c4ccco4)cc3)C(=N)N21 | -15% | -6% | -3% | 56µM* | -7% | -7%
CCOCCOc1cc(NCc2ccccc2)c2ncn(C(C)C)c2c1 | u | 35µM* | x | -23% | x | -24%
CCc1cccc(C)c1NC(=O)C1CCN(S(=O)(=O)c2cccc3nonc23)CC1 | 89µM* | 89µM* | u | -1% | 4% | u
CCOc1ccc(NS(=O)(=O)c2ccc3[nH]cc(C(=O)NCc4ccccc4)c(=O)c3c2)cc1 | -5% | 89µM* | 11µM* | u | -5% | -34%
CC1(C)CC[C@]2(C(=O)n3ccnc3)CC[C@]3(C)[C@H](C(=O)C=C4[C@@]5(C)C=C(C#N)C(=O)C(C)(C)[C@@H]5CC[C@]43C)[C@@H]2C1 | u | 14µM* | x | 3.5µM* | x | -10%
Cc1ccc(/C=N/NC(=O)c2cccc(S(=O)(=O)Nc3ccccc3Cl)c2)o1 | -16% | -5% | -15% | -7% | 8% | -16%
N#CN1CCC(N[S+](=O)([O-])c2cccc(F)c2)CC1 | x | x | x | x | 1% | x
O=C(N/N=C/c1ccco1)c1cccc(S(=O)(=O)Nc2ccccc2Cl)c1 | 5% | 45µM* | 22µM* | 20µM* | 0% | u
CCCNC(=O)Cn1ncc2c3ccccc3n(CCC)c2c1=O | 34% | 16% | 4% | -3% | 4% | -2%
Cc1c(Cc2ccccc2)c(=O)oc2cc(O)ccc12 | -8% | 10% | -25% | -1% | 1% | -21%
O=C(CCN1C(=O)/C(=C/c2ccc(F)cc2)SC1=S)Nc1cc([N+](=O)[O-])ccc1O | -2% | u | 45µM* | 0% | x | -9%[60.1 µM]
CCOC(=O)c1[nH]c2ccccc2c1NC(=O)c1ccc(OC)c(OC)c1 | 12% | 2% | -8% | -2% | 6% | -11%
CC(C)(C)CC(C)(C)N=C1Nc2ccc(Cl)cc2NC12C[C@H]1CCC(=O)N3CC[C@@H](C2)[C@@H]13 (stereo not given in full) | u | 36% | x | x | x | -16%
O=c1ccc2cc(O)c(O)cc2o1 | -10% | u | 0% | -2% | 0% | 3.5µM*!
Cc1cc2ccccc2c(=O)[nH]1 | 5% | 18% | 4% | -10% | 2% | -4%[60.1 µM]
COc1cc2c(cc1OC)C(c1oc(-c3ccc(-c4cc(Cl)ccc4Cl)o3)cc1C)=NCC2 | -5% | -2% | x | x | x | -6%
Nc1c(N2CCOCC2)cc(Cl)c2nonc12 | -2% | 3.5µM* | -1% | -5% | 3% | -1%
O=C(CSc1nnc2c3ccccc3c3ccccc3c2n1)Nc1ccccc1F | -5% | -16% | 11µM* | 32µM* | -4% | -25%
Cc1nnc(N/N=C/c2c(Cl)cccc2Cl)n1N | 12% | 11µM* | -10% | -18% | 5% | 5%
Oc1c(/C=C/C=C/C=Nc2ccccc2)sc(=S)n1Cc1ccccc1 | -16% | 25µM* | -58% | u | x | 79µM*

Source: PubChem
